Assay results as given in the supplement of paper PMC12350171.
Counter-ions that a name gives are not always drawn. A number with no mark means an inactive call.

Assays:
Details in all cases: 20 µM
[1] = test system: Salmonella enterica typhimurium; experiment: growth AUC normalised to DMSO control (fraction of control); higher = less growth inhibition, active = hit call of the paper
In short: (§1)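 Three biological replicates were carried out, with OD578 read hourly for 24 h. Before inoculation at a starting OD578 of 0.01, pathogens were passaged anaerobically twice; plates were pre-reduced mGAM containing 20 μM compound and 1% DMSO, sealed with breathable membranes, and the Haemophilus parainfluenzae medium carried added hemin and NAD. Area under each growth curve was calculated by the trapezoidal rule up to the exponential-to-stationary transition and normalised to DMSO controls on the same plate.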

[2] = test system: Shigella flexneri; experiment: as above
In short: as §1

[3] = test system: Vibrio cholerae; experiment: as above
In short: as §1

[4] = test system: Yersinia pseudotuberculosis; experiment: as above
In short: as §1

[5] = test system: P. vulgatus RND KO; experiment: growth AUC normalised to DMSO control (median) (fraction of control); higher = less growth inhibition, active = hit call of the paper
In short: (§2)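 For normalised area under the curve, growth curves were truncated at entry into stationary phase, integrated by the trapezoidal rule and divided against vehicle wells on the same plate. The curves came from strains passaged twice overnight without oxygen and then grown in mGAM in 96-well plates at a starting OD578 of 0.01. Each well held an approved-drug library compound at 20 μM with 1% DMSO, and OD578 was read hourly for 24 h in an anaerobic incubator. Values are medians of three biological replicates.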

[6] = test system: P. vulgatus WT; experiment: as above
In short: as §2

[7] = test system: S. enterica typhimurium WT; experiment: as above
In short: as §2

[8] = test system: S. enterica typhimurium tolC KO; experiment: as above
In short: as §2
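For growth AUC normalised to DMSO control (median) in this document: active when median AUC fell below 0.1.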

Row | SMILES | growth AUC normalised to DMSO control [1] | growth AUC normalised to DMSO control [2] | growth AUC normalised to DMSO control [3] | growth AUC normalised to DMSO control [4] | growth AUC normalised to DMSO control [5] | growth AUC normalised to DMSO control [6] | growth AUC normalised to DMSO control [7] | growth AUC normalised to DMSO control [8]
1 | C[C@]12CC[C@@H]3c4ccc(O)cc4C[C@@H](CCCCCCCCC[S+]([O-])CCCC(F)(F)C(F)(F)F)[C@H]3[C@@H]1CC[C@@H]2O (some centres not stated) [Fulvestrant] | 1.01 | 1.09 | 1.01 | 0.994 | 1.05 | 1.02 | 1.02 | 0.998
2 | CC(C)(C)NC[C@H](O)COc1cccc2c1CCCC2=O [(-) Levobunolol hydrochloride] | 0.994 | 0.936 | 0.973 | 0.989 | 0.982 | 0.981 | 0.995 | 0.997
3 | N=C(N)NC(=N)NCCc1ccccc1 [Phenformin hydrochloride] | 1.01 | 0.995 | 1.01 | 0.987 | 1.01 | 1.04 | 0.994 | 0.986
4 | CN(C)CCOC(=O)C(c1ccccc1)C1(O)CCCC1 (configuration not stated) [Cyclopentolate hydrochloride] | 1.02 | 1.01 | 1 | 1.02 | 0.98 | 0.993 | 0.999 | 1
5 | CCn1cc(C(=O)O)c(=O)c2cc(F)c(N3CCNCC3)nc21 [Enoxacin] | 0.00943 (active) | 0.0451 (active) | 0.033 (active) | 0.0435 (active) | 0.136 | 0.419 | 0.00979 (active) | 0.00708 (active)
6 | O=C(CCCN1CCC(O)(c2ccc(Cl)cc2)CC1)c1ccc(F)cc1 [Haloperidol] | 0.976 | 0.966 | 0.97 | 0.966 | 0.965 | 0.963 | 0.998 | 0.962
7 | CC[N+](C)(C)Cc1ccccc1Br [Bretylium tosylate] | 1 | 1.01 | 1.02 | 1.02 | 0.995 | 1.03 | 1 | 0.999
8 | CCCc1cc(=O)[nH]c(=S)[nH]1 [Propylthiouracil] | 0.987 | 0.991 | 1 | 0.993 | 1.02 | 1.05 | 1.01 | 0.996
9 | C[N+](C)(C)CCOC(N)=O [Carbachol chloride] | 1.03 | 1.07 | 1.08 | 1.01 | 1.09 | 1.05 | 1.01 | 1.01
10 | CN1CCN2c3ncccc3Cc3ccccc3C2C1 (configuration not stated) [Mirtazapine] | 0.995 | 1.01 | 1.01 | 1 | 1.03 | 1.02 | 1 | 0.997
11 | CCCCC(O)c1ccccc1 (configuration not stated) [Fenipentol] | 0.997 | 0.986 | 1.01 | 0.995 | 1 | 0.988 | 1 | 1
12 | OC(c1cc(C(F)(F)F)nc2c(C(F)(F)F)cccc12)C1CCCCN1 (configuration not stated) [Mefloquine hydrochloride] | 0.997 | 0.975 | 1 | 0.99 | 0.719 | 0.777 | 0.998 | 0.948
13 | CC(=O)OCC(=O)[C@@]1(O)CC[C@H]2[C@@H]3CCC4=CC(=O)CC[C@]4(C)[C@@]3(F)[C@@H](O)C[C@@]21C [Fludrocortisone acetate] | 0.995 | 0.988 | 1 | 1 | 1.02 | 1.04 | 1.02 | 0.981
14 | CN1CCN(CCCN2c3ccccc3Sc3ccc(Cl)cc32)CC1 [Prochlorperazine dimaleate] | 1.01 | 1.02 | 0.947 | 1 | 1.01 | 0.981 | 0.996 | 0.892
15 | COC(=O)C1=C(C)NC(C)=C(C(=O)OCC(C)C)C1c1ccccc1[N+](=O)[O-] (configuration not stated) [Nisoldipine] | 1.01 | 1 | 1.01 | 0.991 | 0.945 | 0.981 | 1.01 | 0.95
16 | CN(C)/N=N/c1[nH]cnc1C(N)=O [Dacarbazine] | 0.989 | 0.976 | 0.994 | 1 | 1.04 | 1.03 | 0.997 | 1
17 | COc1ccc(/C=C/C(=O)Nc2ccccc2C(=O)O)cc1OC [Tranilast] | 0.999 | 0.973 | 0.992 | 1.01 | 0.999 | 1.02 | 1.04 | 0.952
18 | NCCc1cc[nH]n1 [Betazole hydrochloride] | 0.986 | 0.97 | 0.979 | 0.968 | 0.999 | 1.02 | 1 | 0.999
19 | CC[N+](C)(C)c1cccc(O)c1 [Edrophonium chloride] | 1.01 | 1 | 1.02 | 0.964 | 1.02 | 1.02 | 1.01 | 0.992
20 | CC(Cc1cccc(C(F)(F)F)c1)NCCOC(=O)c1ccccc1 (configuration not stated) [Benfluorex] | 0.94 | 0.968 | 0.869 (active) | 1.01 | 0.956 | 0.975 | 0.986 | 0.98
21 | C#CCN(C)Cc1ccccc1 [Pargyline hydrochloride] | 0.964 | 1.03 | 0.942 | 0.994 | 1.01 | 1 | 1 | 1.01
22 | O=C1CN(/N=C/c2ccc([N+](=O)[O-])o2)C(=O)N1 [Nitrofurantoin] | 0.974 | 0.843 (active) | 0.964 | 0.999 | 0.253 | 0.556 | 0.836 | 0.858
23 | NS(=O)(=O)c1cc2c(cc1C(F)(F)F)NC(Cc1ccccc1)NS2(=O)=O (configuration not stated) [Bendroflumethiazide] | 1 | 1.01 | 0.997 | 1.01 | 0.962 | 0.977 | 1.01 | 0.993
24 | COc1cc([S+](C)[O-])ccc1-c1nc2cccnc2[nH]1 (configuration not stated) [Sulmazole] | 1.02 | 1.03 | 1.04 | 1.02 | 1.07 | 1.08 | 0.999 | 0.987
25 | O=c1oc2ccccc2c(O)c1Cc1c(O)c2ccccc2oc1=O [Dicumarol] | 0.986 | 1 | 0.891 | 1 | 0.877 | 0.945 | 1 | 0.891
26 | CCCCN1CCCCC1C(=O)Nc1c(C)cccc1C (configuration not stated) [Bupivacaine hydrochloride] | 1.04 | 0.973 | 0.998 | 0.973 | 1.01 | 0.998 | 0.998 | 0.985
27 | COc1ccc(C2CNC(=O)C2)cc1OC1CCCC1 (configuration not stated) [Rolipram] | 0.976 | 0.948 | 0.945 | 0.984 | 1.01 | 1.02 | 1.01 | 0.98
28 | CC(C)(Oc1ccc(CCNC(=O)c2ccc(Cl)cc2)cc1)C(=O)O [Bezafibrate] | 0.976 | 0.959 | 0.988 | 0.994 | 0.976 | 1 | 0.998 | 0.99
29 | COc1ccccc1Oc1c(NS(=O)(=O)c2ccc(C(C)(C)C)cc2)nc(-c2ncccn2)nc1OCCO [Bosentan] | 1.02 | 1.03 | 1.01 | 1.01 | 1 | 1.01 | 1.01 | 0.985
